From PubChem
TRPV1 agonist – activates the human vanilloid receptor TRPV1. 320,000 compounds, 0.19% hits. Q8NER1. TRPV1-expressing cells, Fluo-8 calcium influx, agonist mode. activation, % at 8.33 µM. AID 540275; in the data active means activation above about 80%; inconclusive means between about 30% and that limit; further: 0% is about no effect
Target sequence (Q8NER1 whole entry, looked up): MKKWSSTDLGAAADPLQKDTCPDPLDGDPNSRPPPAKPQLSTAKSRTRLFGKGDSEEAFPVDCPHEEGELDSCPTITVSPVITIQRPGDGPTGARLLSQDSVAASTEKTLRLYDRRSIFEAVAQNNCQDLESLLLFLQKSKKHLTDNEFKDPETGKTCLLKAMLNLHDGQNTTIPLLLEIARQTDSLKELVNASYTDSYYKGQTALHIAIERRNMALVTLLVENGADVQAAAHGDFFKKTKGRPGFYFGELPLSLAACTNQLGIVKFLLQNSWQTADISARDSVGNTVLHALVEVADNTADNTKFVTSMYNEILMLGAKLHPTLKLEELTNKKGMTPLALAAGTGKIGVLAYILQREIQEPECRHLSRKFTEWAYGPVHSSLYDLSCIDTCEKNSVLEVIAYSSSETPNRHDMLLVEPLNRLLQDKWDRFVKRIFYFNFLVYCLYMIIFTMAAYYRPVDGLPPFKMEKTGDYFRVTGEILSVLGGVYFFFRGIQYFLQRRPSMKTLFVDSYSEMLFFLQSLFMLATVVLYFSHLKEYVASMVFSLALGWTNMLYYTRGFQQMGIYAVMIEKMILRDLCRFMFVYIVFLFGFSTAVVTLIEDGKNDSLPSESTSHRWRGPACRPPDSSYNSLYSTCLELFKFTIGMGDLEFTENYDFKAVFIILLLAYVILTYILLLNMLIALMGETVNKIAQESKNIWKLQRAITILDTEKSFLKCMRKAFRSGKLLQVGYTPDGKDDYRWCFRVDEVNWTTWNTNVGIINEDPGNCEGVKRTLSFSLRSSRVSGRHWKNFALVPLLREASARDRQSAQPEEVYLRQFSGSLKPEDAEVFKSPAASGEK
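Fluo-8 calcium influx in TRPV1-expressing cells, kinetic read (ex 480/em 520 nm). Compound added and read 3 min for agonist activity, followed by capsaicin at EC20 final and 2 min further read for enhancement.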
RXFP1 antagonist – blocks the human relaxin receptor RXFP1; 350,000 compounds, 0.59% hits; HEK293-RXFP1, relaxin-stimulated cAMP HTRF, 30 min; hits give low values; Q9HBX9; AID 1259400; activity change, negative = inhibition, % at 57.5 µM;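 active means activity change of -60% or lower, but not beyond a set lower limit; inconclusive means change between -60% and -40%, or beyond the set limit; inactive means change above -40%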; further: on the % scale 0 is the no-effect control and ±100 the full control effect
RXFP1 agonist – agonists of human relaxin receptor RXFP1; HEK293T-RXFP1 cAMP TR-FRET, 30 min; response scale: percent of porcine relaxin response, buffer zero; Potency, µM (series often up to 57.5 µM), for inactives: top-dose activation, actives largely listed as activators; 370,000 compounds, 0.3% hits; active means well fitted activation curve with a large enough effect; inconclusive means small, poorly fitted or top-dose-only effect; further: potency means the concentration at half of the fitted maximal effect; on the % scale 0 is the no-effect control and ±100 the full control effect; nearly all actives have a fitted effect of over 60% in size
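HEK293 cells stably expressing RXFP1, treated 30 min at 37C with compounds plus PDE4 inhibitor Ro 20174; cAMP measured by HTRF TR-FRET. Normalized to buffer and 29 nM porcine relaxin; EC50 by Hill fit.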
gsp ag – activates gsp, the McCune-Albright syndrome mutation; gsp mutant cells, cAMP HTRF, 30 min; Potency, µM (doses to about 76.9 µM), inactives show at the highest dose activation (cAMP increase), usual class: activators; 340,000 compounds, 0.13% hits; AID 624287; active means well fitted activation curve with a large enough effect; inconclusive means small, poorly fitted or top-dose-only effect, or another doubt; inactive means no such curve, though single readings can be large or run the other way; cell line not stated here;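 further: phosphodiesterase inhibitor Ro 20-1724 added with compounds to block cAMP breakdown; potency means the concentration at half of the fitted maximal effect; nearly all actives have a fitted effect of over 60% in size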
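Cells in DMEM/10% FBS with G418 were pretreated with compounds in DMSO plus […] (300 uM stock) for 30 min at 37C. cAMP was measured by HTRF (cAMP-d2 plus anti-cAMP antibody-K) after 30 min at room temperature.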
gsp antagonist – gsp mutant antagonism. gsp-mutant cells, cAMP HTRF, 30 min. Potency, µM (titrated, usually from 76.9 µM), for the others: at the top dose activity change, negative = inhibition, hits mostly inhibitors. 340,000 compounds, 0.4% hits; calls by dose curve; cell line not stated here;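 further: intracellular cAMP measured with PDE inhibitor Ro 20-1724 present during compound exposure; potency means the concentration at half of the fitted maximal effect; on the % scale 0 is the no-effect control and ±100 the full control effect; nearly all actives have a fitted effect of over 65% in size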
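Measurement of cellular cAMP by homogeneous time-resolved fluorescence following a 30 min compound exposure at 37C. The PDE inhibitor […] was present throughout; the assay buffer was DPBS with 0.05% BSA and 0.005% Tween 20.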
TRPV1 potentiator – human TRPV1 potentiation | TRPV1-expressing cells, Fluo-8 calcium influx, capsaicin EC20 potentiation | potentiation, % at 8.33 µM | 320,000 compounds, 0.02% hits | AID 540277; in the data active means potentiation above about 80%; inconclusive means between about 30% and that limit; further: 0% is about no effect
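Cells expressing TRPV1 were dye-loaded with Fluo-8 and read kinetically: 10 s baseline, 3 min after compound (agonist portion), then 2 min after EC20 capsaicin (allosteric enhancer portion). Calcium-bound dye fluorescence at 480/520 nm.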
An asterisk follows results filed as active; ? = inconclusive; · = no result shown; [ ] = another dose, or the depositor's remark. In the library only some 1.1% were active in any assay of this set; here they are far more common.

SMILES	TRPV1 agonist	RXFP1 antagonist	RXFP1 agonist	gsp ag	gsp antagonist	TRPV1 potentiator
CCOc1cccc(C2/C(=C(/O)c3ccc4c(c3)CC(C)O4)C(=O)C(=O)N2CCN2CCOCC2)c1 (stereo not given)	-4	14	?	?	5%	0
O=C(NCC1CCCO1)C(c1ccc(F)cc1)N(Cc1ccc2c(c1)OCO2)C(=O)c1ccc(CN2CCOCC2)o1 (stereo not given)	-1	-23	0%	2%	-5%	4
CCOc1ccc(-c2nc(CCl)cs2)cc1	1	11	-1%	1%	2%	4
O=C(COC(=O)c1ccco1)Nc1nc2c(F)c(F)c(F)cc2s1	0	-16	4%	4%	7%	?
Cc1nc(Nc2cccc(O)c2)c2oc3ccccc3c2n1	15	0	0%	-41%	4%	-29
CCN(CC)S(=O)(=O)c1ccc(/C=C/C(=O)Nc2ccc(N3CCOCC3)cc2)cc1	90*	-1	0%	-8%	-11%	-18
CC(C)(C)OC(=O)[C@H](Cc1ccccc1)NC(=O)c1nc[nH]c1C(=O)NCC(=O)OCc1ccccc1	?	·	0%	19%	9%	-1
CCOC(=O)N1CCN(C(=O)c2cc(COc3ccc(OC)cc3Cl)on2)CC1	24	-4	0%	-2%	35µM*	-16
Cc1ccc(CS(=O)(=O)c2ncc(Cl)c(C(=O)Nc3nc4ccc(C)cc4s3)n2)cc1	·	·	2%	·	·	·
Cc1nc(-c2ccc(F)cc2)c(CC(=O)N(C)CC(=O)Nc2ccc(Cl)c(C(F)(F)F)c2)s1	·	-10	·	20%	32µM*	·
CN(Cc1ccc(C(C)(C)C)cc1)Cc1cccc2ccccc12	·	-19	·	·	·	·
CCC(C(=O)N1CCOCC1)n1nc(C)c2sc3ccccc3c2c1=O (stereo not given)	-2	15	2%	-46%	15%	-4
O=P1(NC2CCCCC2)OCC2(CO1)COP(=O)(NC1CCCCC1)OC2 (stereo not given)	·	-6	·	9%	11%	·
Cc1ccc(S(=O)(=O)/N=C(/Nc2ccc(F)cc2F)c2ccccc2)cc1	5	-65*	1%	3%	-6%	-9
NC(=O)CC[C@@H]1NC(=O)[C@H](Cc2ccccc2)NC(=O)[C@H](Cc2ccc(O)cc2)NC(=O)CCSSC[C@@H](C(=O)N2CCC[C@H]2C(=O)N[C@@H](CCCN=C(N)N)C(=O)NCC(N)=O)NC(=O)[C@H](CC(N)=O)NC1=O	·	11	·	·	·	·
Cc1ccccc1C(=O)c1cccn1CC(=O)NCCCc1ccccc1	19	28	1%	-14%	-5%	5
COc1ccc(N2CCN(C(=O)c3sc4nc5n(c(=O)c4c3C)CCC5)CC2)cc1	·	-13	?	·	·	·
O=[N+]([O-])c1ccc(N/N=C/c2ccc(O)c(O)c2O)c(S(=O)(=O)N2CCOCC2)c1	0	-85*	1%	15%[15.4 µM]	?	0
CC/C=C(/C(=O)N[C@@H]1C(=O)N2C(C(=O)OCOC(=O)C(C)(C)C)=C(COC(N)=O)CS[C@H]12)c1csc(N)n1	·	-14	·	·	·	·
O=C(c1ccccc1)C(CN1CCCCC1)c1ccccc1 (stereo not given)	·	-82*	·	5%	-5%	·
CC(=O)C[C@H]1[C@H](O[C@H]2[C@H](OC(C)C(=O)N[C@@H](C)C(=O)N[C@H](CCC(=O)N[C@@H](CCCCN)C(=O)N[C@H](C)C(=O)O)C(N)=O)[C@@H](NC(=O)O)C(O)O[C@@H]2CO)O[C@H](CO)[C@@H](O)[C@@H]1O (stereo not given in full)	·	19	·	·	·	·
Cc1cc(NC(=O)CSc2ccc3nnc(-c4ccccn4)n3n2)no1	16	·	11%	6.3µM*	6%	-7
Cc1ccc(-c2noc(C3CCCN(C(=O)c4ccccc4Br)C3)n2)cc1 (stereo not given)	12	6	0%	-14%	45µM*	5
CCn1c(C)nc2cc(C(=O)N/N=C/c3cccc(O)c3O)ccc21	-6	0	2%	-10%	-13%	14
Cn1c(N=Nc2ccc(N3CCOCC3)cc2)[n+](C)c2ccccc21	-1	-107*	-13%	0%[15.4 µM]	?	6
SMILES	TRPV1 agonist	RXFP1 antagonist	RXFP1 agonist	gsp ag	gsp antagonist	TRPV1 potentiator
COc1cccc(NC(=O)CCc2nnc3ccc(N4CCN(c5cccc(OC)c5)CC4)nn23)c1	-2	-24	16%	1%	?	23
Cn1c(=O)c2sccc2n2c(CCCC(=O)N3CCCCC3)nnc12	-1	4	18µM*	?	-4%	-4
O=C(NCCSCc1ccco1)Nc1cc(Cl)cc(Cl)c1	10	-71*	1%	5%	?	-4
CCN(CC(=O)NCc1cccs1)C(=O)/C=C/c1ccc(OC)c(OC)c1	0	0	-1%	14%	4%	2
COCCCNC(=O)c1sc2nc(C)c(C(=O)Nc3ccc(Cl)cc3)c(-c3ccc(Br)cc3)c2c1N	·	-16	35µM*	·	·	·
CCS(=O)(=O)c1nc(S(=O)(=O)c2ccc(Cl)cc2)c(N2CCCC2)s1	7	-4	?	13µM*	-15%	5
NC(=S)NN=Cc1nccc2ccccc12	·	-76*	·	6%	-4%	·
Cc1ccc(SCC(=O)NNC(=O)c2ccccc2)c(C)c1	-3	10	2%	-27%	6%	8
CCc1cccc(C)c1NS(=O)(=O)c1cc2[nH]c(=O)c(=O)[nH]c2cc1C	·	1	2%	·	·	·
Cc1cc(C)c2c(NC(=S)NC(=O)c3ccccc3)n[nH]c2n1	2	-3	0%	-8%	4%	0
O=C(Nc1ccc(Cl)c(S(=O)(=O)N2CCOCC2)c1)c1ccc(OCC2CCCO2)cc1 (stereo not given)	11	-30	-1%	-32%	32µM*	20
Cc1ccc(Sc2c(C=O)c3ccccc3n2C)cc1	20	14	12%	18µM*	-4%	-1
CCOC(=O)c1c(C)[nH]c(C)c1S(=O)(=O)N(C)CC(=O)Nc1cccc(C(F)(F)F)c1	·	·	3%	·	·	·
CC(C)c1ccc(NC(=O)c2cccc(Br)c2)cc1	93*	?	1%	-24%	-10%	6
CCOC(=O)CCCCC(=O)c1[nH]c(=O)[nH]c1CSc1nnc2c3cc(Br)ccc3n(C)c2n1	-4	·	14µM*	·	·	-4
O=C(NCC1CCCO1)c1cccc(S(=O)(=O)Nc2ccccc2Cl)c1 (stereo not given)	·	2	·	14%	·	·
CCC(=O)N1CCc2cc(CNS(=O)(=O)c3ccc(C(C)C)cc3)ccc21	·	·	4%	·	·	·
CCCCCCCNC(=O)C1(CC2CC(c3ccc(Cl)cc3)=NO2)CCN(C(=O)CCCCCBr)CC1 (stereo not given)	1	·	-1%	-11%	-12%	1
Cc1ccc(N(C)C(=O)CCS(=O)(=O)c2cc3c(cc2Cl)NC(=O)CO3)cc1	?	-1	3%	36%	-12%	-37
O=C(NCc1ccccc1Cl)C1CCCN(c2ncnc3c2nc2n3CCCCC2)C1 (stereo not given)	81*	18	0%	?	-3%	-9
COc1ccc(N2CCN(C(=O)c3cc4c(C)nc5ccccc5c4o3)CC2)cc1	9	-76*	0%	?	?	-11
COC(=O)c1sc(-c2cccs2)cc1NC(=O)/C=C/C(=O)O	1	?	15%	?	22µM*	-30
COc1cccc(Nc2ncnc3c2cnn3-c2cccc(C)c2)c1	23	-15	-1%	32%	-4%	-24
